Data on 13 molecules can be found in PubChem BioAssay.

The source made the active and inactive calls. Unless noted, how the calls were made is not given here.

In general, remaining activity refers to the signal under treatment as a percentage of the control signal. Broadly, the viability is a read-out of living cells in per cent, often relative to untreated cells.

Assay [1] concerns Aerobactin synthetase IucA (Klebsiella pneumoniae). Nature of the assay: IucA aerobactin synthetase inhibitors, biochemical, Tocris library, absorbance (AID 1345561).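 Further: 100% = enzyme without compound and 0% = no enzyme.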 Particulars: purified IucA enzyme assay, absorbance (OD) read-out; stronger effect = lower value;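 tested at 8 µM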.
A short description of assay [2]: sensitizers of A549 cells to miR-34 induction, primary screen, imaging, A549 dox-inducible miR-34, nuclei and caspase counts (AID 1347080;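 active means compounds whose cell count with miR-34 switched on is under 0.7 times the count with it off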). Particulars: A549 miR-34 inducible, Hoechst nuclei count, 48 h.
A short description of assay [3]: viability rescue of complex I mutant cybrids, primary screen, cell-based, galactose medium, ATP luminescence (AID 1645843;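 active means z-score of at least 1.8 in each of two replicates, scored against plate mean and spread of sample wells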;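 further: positive z means more ATP and so rescue of galactose-driven cybrid death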). The following applies: complex I mutant cybrid cells, 72 h, stronger effect = higher value.
A short description of assay [4]: liver-stage malaria parasite growth inhibition, primary screen, cell-based, HepG2, luciferase luminescence, HepG2 viability (AID 624349; in the data active means parasite load remaining mostly below about 12%, no sharp cut-off; inactive means mostly above about 10%;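 further: 100% = mean of DMSO negative control wells on the same plate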). The following applies: P. berghei liver stage in HepG2, luciferase luminescence, concentration not given here; parasite load remaining: stronger effect = lower value; viability: measured here: HepG2 viability without parasites.
Assay [5] can be described thus: circadian clock period modulators, cell-based, LOPAC library, luminescence reporter (AID 2774).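 Further: values are relative to mean of DMSO wells on each plate.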 The following applies: circadian reporter cells, at 7 µM, actives lie on both sides.
The mark [6] stands for this setting: stronger effect = lower value, cell number ratio, induced over uninduced.
Setting [7] is: measured here: relative caspase fold change +Dox/-Dox.
Setting [8] is: measured here: total cells with miR-34 induction, stronger effect = lower value.
The mark [9] stands for this setting: measured here: total cells without miR-34 induction.

As to `c1cc(Cc2cnc[nH]2)ccn1`, the remaining activity in assay [1] was 105% (inactive). Also, the figures for the fold change in assay [2] (setting [6]) and in assay [2] (setting [7]) were 0.985 (inactive) and 1.35, respectively. Besides, the cell count came out at 9560 in assay [2] (setting [8]) and 9710 in assay [2] (setting [9]). Also, the z-score in assay [3] was -0.25 (inactive).
`O=C1NC(=O)c2c1c1c3ccccc3[nH]c1c1[nH]c3ccccc3c21`: in assay [4], the parasite load remaining was 79.1% (inactive). The viability in assay [4] came out at 159%. For the same molecule, in assay [1], the remaining activity was 93.4% (inactive). Further, the fold change is 0.78 (inactive) in assay [2] (stronger effect = lower value) and 1.58 in assay [2] (setting [7]). For the same molecule, the results for the cell count in assay [2] (setting [8]) and in assay [2] (setting [9]) were 3660 and 4680, respectively. Besides, in assay [3], the z-score is -0.6 (inactive).
In the case of `CC(C)CC(N)C1(c2ccc(Cl)cc2)CCC1` (stereo not drawn), in assay [1], the remaining activity is 120% (inactive). The fold change is 1.01 (inactive) in assay [2] (stronger effect = lower value) and 1.15 in assay [2] (setting [7]). The figures for the cell count in assay [2] (setting [8]) and in assay [2] (setting [9]) were 7820 and 7770, respectively. In addition, the z-score in assay [3] was -0.615 (inactive).
With `O=C1NC(=O)c2c1c1c3ccccc3n3c1c1c2c2ccccc2n1C1CCC3O1`, the parasite load remaining in assay [4] is 66.3% (inactive). Further, the viability in assay [4] was found to be 60.2%. In addition, in assay [1], the remaining activity is 103% (inactive). In addition, the fold change in assay [2] (setting [6]) was 1.12 (inactive); in assay [2] (setting [7]), 1.11. The cell count was 5410 in assay [2] (setting [8]) and 4820 in assay [2] (setting [9]). Moreover, in assay [3], the z-score is -0.395 (inactive).
For the molecule `CCOc1cncc(/C=C/CCNC)c1`, the remaining activity in assay [1] was 108% (inactive). Moreover, the fold change in assay [2] (setting [6]) was 0.967 (inactive); in assay [2] (setting [7]) it was 1.27. Further, the cell count in assay [2] (setting [8]) worked out at 8770; in assay [2] (setting [9]), 9060. Also, the z-score in assay [3] was -0.075 (inactive).
Consider `C[C@H](Cc1ccc(OCC(=O)O)cc1)NC[C@H](O)c1cccc(Cl)c1`, for which the remaining activity in assay [1] is 121% (inactive). Also, the fold change was 0.941 (inactive) in assay [2] (setting [6]) and 0.725 in assay [2] (setting [7]). Besides, the cell count in assay [2] (setting [8]) came out at 7990; in assay [2] (setting [9]), 8500. In addition, in assay [3], the z-score was -0.27 (inactive).
With `C=CCN1C[C@H](C)N([C@H](c2ccc(C(=O)N(CC)CC)cc2)c2cccc(O)c2)C[C@H]1C`, the remaining activity in assay [1] is 99.4% (inactive). For the same molecule, the fold change was 0.929 (inactive) in assay [2] (setting [6]) and 0.728 in assay [2] (setting [7]). Also, the cell count in assay [2] (setting [8]) was 8160; in assay [2] (setting [9]) it was 8780. The z-score in assay [3] was -0.17 (inactive).
`c1ccc(CCCCN2CCC(c3ccccc3)CC2)cc1`: in assay [1], the remaining activity was 90.6% (inactive). For the same molecule, the figures for the fold change in assay [2] (setting [6]) and in assay [2] (setting [7]) were 0.976 (inactive) and 1.02, respectively. Also, the cell count was 8670 in assay [2] (setting [8]) and 8890 in assay [2] (setting [9]). Also, the z-score in assay [3] was 0.375 (inactive).
Regarding `C[C@@H]1O[C@@H](O[C@@H]2C[C@@H](O)[C@]3(CO)[C@H]4[C@H](O)C[C@]5(C)[C@@H](C6=CC(=O)OC6)CC[C@]5(O)[C@@H]4CC[C@]3(O)C2)[C@H](O)[C@H](O)[C@H]1O`, the remaining activity in assay [1] is 107% (inactive). The fold change in assay [2] (setting [6]) was 0.807 (inactive); in assay [2] (setting [7]), 1.91. In addition, the figures for the cell count in assay [2] (setting [8]) and in assay [2] (setting [9]) were 346 and 430, respectively. For the same molecule, in assay [3], the z-score is -0.765 (inactive).
For the molecule `COC1(C[S@@](=O)c2ccccc2)CCN(CCc2c[nH]c3ccc(F)cc23)CC1`, the remaining activity in assay [1] was 113% (inactive). The fold change is 0.956 (inactive) in assay [2] (setting [6]) and 1.03 in assay [2] (setting [7]). The cell count was found to be 8390 in assay [2] (setting [8]) and 8770 in assay [2] (setting [9]). In addition, the z-score in assay [3] was -0.4 (inactive).
As to `Oc1ccc2c3c1O[C@H]1c4c(c5ccccc5n4Cc4ccccc4)C[C@@]4(O)C(C2)N(CC2CC2)CC[C@]314`, in assay [1], the remaining activity is 94.5% (inactive). For the same molecule, the fold change is 0.935 (inactive) in assay [2] (stronger effect = lower value) and 1.27 in assay [2] (setting [7]). Also, the figures for the cell count in assay [2] (setting [8]) and in assay [2] (setting [9]) were 2600 and 2780, respectively. The z-score in assay [3] was -1.2 (inactive).
Regarding `CCc1cccc(CC)c1NC1=NCCN1`, in assay [1], the remaining activity was 115% (inactive). The results for the fold change in assay [2] (setting [6]) and in assay [2] (setting [7]) were 0.952 (inactive) and 1.79, respectively. Also, the figures for the cell count in assay [2] (setting [8]) and in assay [2] (setting [9]) were 8430 and 8850, respectively. Besides, the z-score in assay [3] was -0.02 (inactive).
`CN1CCN(c2ccc3ccccc3n2)CC1`: the period change in assay [5] is -0.045 h (inactive). In assay [1], the remaining activity is 109% (inactive). Further, the fold change is 0.923 (inactive) in assay [2] (setting [6]) and 0.813 in assay [2] (setting [7]). Also, the cell count in assay [2] (setting [8]) was 8930; in assay [2] (setting [9]), 9670. The z-score in assay [3] was -0.58 (inactive).
